The supplement of paper PMC10849652
Of roughly 8,800 targets only a part is listed; those with a hit were picked by preference. About 0.5% of all pairs of compound and target were hits.

Key:
Assay in all cases: log2 fold change, soluble protein after heating vs DMSO (PISA); higher = thermal stabilisation; K562 lysate, 10 uM; active = over 0.2 and 3.5 SD of the protein, either way, in both replicates (recomputed)
[1] = compound: NCC(=O)Nc1ccc(-n2nc(C(F)(F)F)cc2-c2ccc3c(ccc4ccccc43)c2)cc1
Summary of the method: (§1)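 K562 pellets were dounce-homogenised in PBS pH 7.4 containing 1 mM MgCl2, and the crude extract, at 1 mg/mL protein, was exposed to 10 μM compound for 30 min. Aliquots were heated for 3 min across 48°C-58°C, pooled, brought to 0.5% NP-40 at 4°C and spun at 21,000xg for 90 min, with the supernatant taken as soluble protein. TMTpro 16plex LC-MS/MS with equalised channel sums quantified that protein. Values are log-two fold changes in thermal stability relative to solvent controls, taken from duplicates.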

vorinostat = compound: O=C(CCCCCCC(=O)Nc1ccccc1)NO [vorinostat]
Summary of the method: as §1

silmitasertib = compound: O=C(O)c1ccc2c(c1)nc(Nc1cccc(Cl)c1)c1ccncc12 [silmitasertib]
Summary of the method: as §1

[2] = compound: O=C1NC(=O)C(c2cnc3ccccn23)=C1c1cn2c3c(cc(F)cc13)CN(C(=O)N1CCCCC1)CC2
Summary of the method: as §1

entospletinib = compound: c1cn2cc(-c3ccc4cn[nH]c4c3)nc(Nc3ccc(N4CCOCC4)cc3)c2n1 [entospletinib]
Summary of the method: as §1

Measured: log2 fold change

SRGN (UniProt P10124)
Chain of UniProt P10124 (P10124 whole entry, looked up): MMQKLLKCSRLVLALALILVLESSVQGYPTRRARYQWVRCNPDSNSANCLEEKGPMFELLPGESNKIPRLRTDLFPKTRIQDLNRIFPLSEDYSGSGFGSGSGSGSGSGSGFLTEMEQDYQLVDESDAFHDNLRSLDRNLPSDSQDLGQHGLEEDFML
inactive: [1] -0.073 | vorinostat 0.132 | silmitasertib -0.123 | [2] -0.087 | entospletinib -0.013

SNCA (UniProt P37840)
inactive: [1] 0.069 | vorinostat 0.161 | silmitasertib -0.235 | [2] -0.023 | entospletinib -0.126

STK11IP (UniProt Q8N1F8)
active: vorinostat -0.254
inactive: [1] -0.017 | silmitasertib 0.025 | [2] 0.008 | entospletinib 0.024

SLC7A5 (UniProt Q01650)
inactive: [1] 0.034 | vorinostat 0.109 | silmitasertib -0.04 | [2] 0.013 | entospletinib 0.03

SLC25A25 isoform 3 (UniProt Q6KCM7)
inactive: [1] 0.016 | vorinostat 0.054 | silmitasertib 0.02 | [2] -0.036 | entospletinib 0.001

SMC2 (UniProt O95347)
Chain of UniProt O95347 (O95347 whole entry, looked up): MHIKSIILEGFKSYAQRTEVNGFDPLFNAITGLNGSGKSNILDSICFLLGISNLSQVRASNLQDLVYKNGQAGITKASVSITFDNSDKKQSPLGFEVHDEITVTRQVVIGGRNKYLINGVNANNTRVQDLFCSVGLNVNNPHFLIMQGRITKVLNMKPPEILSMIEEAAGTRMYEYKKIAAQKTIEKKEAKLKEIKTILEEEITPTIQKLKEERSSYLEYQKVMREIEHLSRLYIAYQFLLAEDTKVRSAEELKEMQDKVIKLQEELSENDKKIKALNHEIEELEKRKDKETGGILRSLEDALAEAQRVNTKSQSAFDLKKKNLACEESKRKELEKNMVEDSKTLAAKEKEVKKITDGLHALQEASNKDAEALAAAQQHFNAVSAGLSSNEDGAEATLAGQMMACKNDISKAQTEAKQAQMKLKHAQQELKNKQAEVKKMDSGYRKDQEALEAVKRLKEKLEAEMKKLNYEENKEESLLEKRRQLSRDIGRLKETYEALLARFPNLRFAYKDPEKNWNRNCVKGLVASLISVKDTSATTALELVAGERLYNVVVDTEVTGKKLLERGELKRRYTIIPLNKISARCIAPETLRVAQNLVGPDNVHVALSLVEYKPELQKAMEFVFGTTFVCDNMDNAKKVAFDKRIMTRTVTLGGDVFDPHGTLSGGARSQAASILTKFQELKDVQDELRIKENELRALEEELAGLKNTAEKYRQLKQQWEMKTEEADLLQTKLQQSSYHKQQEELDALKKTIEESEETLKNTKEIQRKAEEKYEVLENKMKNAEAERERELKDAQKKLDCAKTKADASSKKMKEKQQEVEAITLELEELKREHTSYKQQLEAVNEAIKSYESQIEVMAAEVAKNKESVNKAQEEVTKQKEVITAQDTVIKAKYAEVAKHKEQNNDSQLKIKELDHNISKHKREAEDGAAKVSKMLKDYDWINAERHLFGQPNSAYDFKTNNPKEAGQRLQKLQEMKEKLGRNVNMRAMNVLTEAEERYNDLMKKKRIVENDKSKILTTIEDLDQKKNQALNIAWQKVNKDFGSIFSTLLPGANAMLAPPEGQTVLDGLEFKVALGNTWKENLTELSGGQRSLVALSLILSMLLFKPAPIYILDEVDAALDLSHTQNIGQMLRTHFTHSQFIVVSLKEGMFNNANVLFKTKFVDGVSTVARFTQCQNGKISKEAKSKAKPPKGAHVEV
inactive: [1] 0.014 | silmitasertib 0.016 | [2] -0.01 | entospletinib 0.009
active: vorinostat -0.308

SLC16A1 (UniProt P53985)
active: vorinostat -0.62
inactive: [1] 0.004 | silmitasertib -0.012 | [2] -0.01 | entospletinib 0.012

SPR (UniProt P35270)
Chain of UniProt P35270 (P35270 whole entry, looked up): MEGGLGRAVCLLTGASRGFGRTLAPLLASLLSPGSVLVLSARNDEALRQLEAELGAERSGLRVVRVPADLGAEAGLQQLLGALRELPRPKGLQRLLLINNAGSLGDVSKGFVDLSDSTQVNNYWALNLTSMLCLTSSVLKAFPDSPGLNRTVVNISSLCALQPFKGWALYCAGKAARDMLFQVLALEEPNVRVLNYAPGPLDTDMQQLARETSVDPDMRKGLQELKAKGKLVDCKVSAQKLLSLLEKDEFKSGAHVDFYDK
inactive: [1] -0.037 | vorinostat -0.199 | silmitasertib 0.308 | [2] 0.219 | entospletinib 0.003

SPC25 (UniProt Q9HBM1)
inactive: [1] 0.026 | silmitasertib 0 | [2] 0.016 | entospletinib -0.004
active: vorinostat -0.266

SLC39A11 (UniProt Q8N1S5)
inactive: [1] -0.076 | vorinostat 0.103 | silmitasertib -0.015 | [2] 0.058 | entospletinib -0.137

SMG5 (UniProt Q9UPR3)
Chain of UniProt Q9UPR3 (Q9UPR3 whole entry, looked up): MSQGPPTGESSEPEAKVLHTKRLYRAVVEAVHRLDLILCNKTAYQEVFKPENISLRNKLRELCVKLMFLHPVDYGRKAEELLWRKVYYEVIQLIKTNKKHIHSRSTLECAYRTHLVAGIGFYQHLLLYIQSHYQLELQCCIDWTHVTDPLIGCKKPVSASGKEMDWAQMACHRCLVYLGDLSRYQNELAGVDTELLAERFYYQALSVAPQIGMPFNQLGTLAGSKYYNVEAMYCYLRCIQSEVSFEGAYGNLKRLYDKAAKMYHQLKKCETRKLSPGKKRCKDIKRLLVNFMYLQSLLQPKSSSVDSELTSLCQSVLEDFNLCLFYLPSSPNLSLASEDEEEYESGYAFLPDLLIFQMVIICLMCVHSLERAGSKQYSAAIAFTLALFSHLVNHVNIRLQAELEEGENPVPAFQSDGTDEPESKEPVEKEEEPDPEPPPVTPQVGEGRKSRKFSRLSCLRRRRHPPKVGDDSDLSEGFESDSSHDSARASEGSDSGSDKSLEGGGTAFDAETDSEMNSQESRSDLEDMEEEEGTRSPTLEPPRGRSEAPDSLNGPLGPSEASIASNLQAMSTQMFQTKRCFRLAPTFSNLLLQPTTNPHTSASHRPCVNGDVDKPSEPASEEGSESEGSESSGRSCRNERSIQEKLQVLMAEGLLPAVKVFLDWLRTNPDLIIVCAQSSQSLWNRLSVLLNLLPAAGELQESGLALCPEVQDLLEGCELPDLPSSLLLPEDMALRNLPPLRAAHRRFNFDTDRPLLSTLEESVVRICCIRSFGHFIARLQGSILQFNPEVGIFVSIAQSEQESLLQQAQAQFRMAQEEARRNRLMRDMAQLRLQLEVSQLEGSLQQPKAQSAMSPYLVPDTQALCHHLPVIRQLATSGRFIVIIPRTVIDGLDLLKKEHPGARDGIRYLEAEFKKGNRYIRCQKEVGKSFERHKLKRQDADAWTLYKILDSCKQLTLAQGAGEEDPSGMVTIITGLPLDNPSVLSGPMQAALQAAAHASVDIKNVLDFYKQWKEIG
active: vorinostat -0.381
inactive: [1] 0.04 | silmitasertib -0.024 | [2] 0.024 | entospletinib -0.023

STAT2 (UniProt P52630)
active: vorinostat -0.254
inactive: [1] -0.018 | silmitasertib 0.063 | [2] -0.017 | entospletinib 0.011

SYPL1 (UniProt Q16563)
inactive: [1] -0.003 | vorinostat 0.005 | silmitasertib -0.03 | [2] -0.02 | entospletinib 0.014

SYNRG (UniProt Q9UMZ2)
inactive: [1] 0.02 | vorinostat -0.002 | silmitasertib -0.01 | [2] -0.002 | entospletinib -0.014

SLC35A3 isoform 2 (UniProt Q9Y2D2)
inactive: [1] -0.022 | vorinostat 0.091 | silmitasertib -0.07 | [2] 0.019 | entospletinib 0

SPATA5 (UniProt Q8NB90)
inactive: [1] 0.005 | vorinostat -0.247 | silmitasertib 0.048 | [2] -0.011 | entospletinib 0.013

SORBS3 (UniProt O60504)
active: vorinostat -0.561
inactive: [1] -0.122 | silmitasertib 0.057 | [2] 0.031 | entospletinib 0.01

SMYD3 (UniProt Q9H7B4)
inactive: [1] 0.044 | silmitasertib 0.029 | [2] -0.003 | entospletinib -0.008
active: vorinostat -0.202

SNRPF (UniProt P62306)
inactive: [1] -0.019 | vorinostat -0.014 | silmitasertib -0.001 | [2] -0.01 | entospletinib -0.016

SNUPN (UniProt O95149)
Chain of UniProt O95149 (O95149 whole entry, looked up): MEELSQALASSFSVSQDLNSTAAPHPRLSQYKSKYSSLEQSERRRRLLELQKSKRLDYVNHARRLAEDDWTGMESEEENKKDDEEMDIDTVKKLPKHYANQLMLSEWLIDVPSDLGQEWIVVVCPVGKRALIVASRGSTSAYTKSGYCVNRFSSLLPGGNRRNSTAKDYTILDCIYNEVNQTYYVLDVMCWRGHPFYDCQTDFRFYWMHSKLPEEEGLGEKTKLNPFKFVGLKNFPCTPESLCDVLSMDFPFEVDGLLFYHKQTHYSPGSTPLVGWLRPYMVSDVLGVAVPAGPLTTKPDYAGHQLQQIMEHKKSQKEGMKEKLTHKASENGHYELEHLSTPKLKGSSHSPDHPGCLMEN
inactive: [1] -0.076 | vorinostat -0.037 | silmitasertib 0.142 | [2] -0.043 | entospletinib -0.066

TANK (UniProt Q92844)
Chain of UniProt Q92844 (Q92844 whole entry, looked up): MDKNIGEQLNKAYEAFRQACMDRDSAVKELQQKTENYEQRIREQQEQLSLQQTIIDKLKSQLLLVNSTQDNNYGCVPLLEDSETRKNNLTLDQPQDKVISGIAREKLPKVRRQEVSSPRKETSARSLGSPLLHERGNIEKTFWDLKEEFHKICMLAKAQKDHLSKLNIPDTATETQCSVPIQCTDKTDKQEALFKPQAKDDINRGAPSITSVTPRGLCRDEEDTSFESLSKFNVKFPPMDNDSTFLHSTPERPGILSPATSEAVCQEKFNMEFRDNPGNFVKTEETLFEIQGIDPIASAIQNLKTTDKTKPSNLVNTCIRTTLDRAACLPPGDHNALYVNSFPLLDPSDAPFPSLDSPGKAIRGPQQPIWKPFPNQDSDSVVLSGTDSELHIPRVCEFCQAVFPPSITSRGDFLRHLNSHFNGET
inactive: [1] 0.041 | vorinostat -0.102 | silmitasertib 0.124 | [2] 0.071 | entospletinib 0.132

SLC20A1 (UniProt Q8WUM9)
inactive: [1] 0 | vorinostat 0.062 | silmitasertib -0.05 | [2] 0.021 | entospletinib 0.064

SLC19A1 (UniProt P41440)
inactive: [1] 0.003 | vorinostat 0.01 | silmitasertib -0.024 | [2] -0.054 | entospletinib -0.002

TARBP1 (UniProt Q13395)
inactive: [1] -0.151 | silmitasertib 0.097 | [2] 0.017 | entospletinib 0.028
active: vorinostat -0.608

SYNE2 isoform 2 (UniProt Q8WXH0)
inactive: [1] 0.071 | vorinostat 0.088 | silmitasertib -0.015 | [2] 0.051 | entospletinib -0.003

SRM (UniProt P19623)
Chain of UniProt P19623 (P19623 whole entry, looked up): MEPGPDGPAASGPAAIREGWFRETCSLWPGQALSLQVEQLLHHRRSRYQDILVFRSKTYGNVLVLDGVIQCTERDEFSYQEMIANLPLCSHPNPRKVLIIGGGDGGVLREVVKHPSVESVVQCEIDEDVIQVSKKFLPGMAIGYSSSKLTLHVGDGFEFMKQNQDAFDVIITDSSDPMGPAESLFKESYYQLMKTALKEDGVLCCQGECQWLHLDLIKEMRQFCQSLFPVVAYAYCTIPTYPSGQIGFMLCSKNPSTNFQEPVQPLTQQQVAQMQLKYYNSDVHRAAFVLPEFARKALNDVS
inactive: [1] 0.009 | vorinostat -0.029 | silmitasertib 0.008 | [2] 0.052 | entospletinib 0.001

STMN3 (UniProt Q9NZ72)
inactive: [1] -0.028 | vorinostat 0.065 | silmitasertib -0.033 | [2] -0.004 | entospletinib 0.07

SLC25A36 (UniProt Q96CQ1)
inactive: [1] -0.172 | vorinostat -0.071 | silmitasertib 0.001 | [2] 0.033 | entospletinib 0.013

SMN1 (UniProt Q16637)
inactive: [1] -0.014 | silmitasertib 0.035 | [2] 0.052 | entospletinib -0.024
active: vorinostat -0.278

SH3BGRL2 (UniProt Q9UJC5)
inactive: [1] -0.003 | vorinostat 0.153 | silmitasertib -0.011 | [2] 0.099 | entospletinib 0.04

SMAD2 (UniProt Q15796)
active: vorinostat -0.752
inactive: [1] -0.025 | silmitasertib -0.051 | [2] 0.008 | entospletinib -0.049

STK36 (UniProt Q9NRP7)
inactive: [1] 0.283 | vorinostat 0.143 | silmitasertib -0.032 | [2] 0.101 | entospletinib -0.031

SRSF7 (UniProt Q16629)
inactive: [1] 0.02 | vorinostat 0.134 | silmitasertib -0.052 | [2] -0.014 | entospletinib -0.013

SMIM12 (UniProt Q96EX1)
inactive: [1] -0.044 | vorinostat 0.174 | silmitasertib -0.003 | [2] -0.025 | entospletinib -0.058

SP1 (UniProt P08047)
active: vorinostat -0.376
inactive: [1] 0.001 | silmitasertib -0.045 | [2] 0.081 | entospletinib -0.006

TAF9 (UniProt Q16594)
inactive: [1] 0.002 | vorinostat -0.099 | silmitasertib -0.011 | [2] -0.003 | entospletinib -0.017

TARDBP (UniProt Q13148)
inactive: [1] 0.044 | silmitasertib 0.086 | [2] -0.268 | entospletinib -0.027
active: vorinostat -0.44

SUZ12 (UniProt Q15022)
inactive: [1] -0.064 | vorinostat -0.156 | silmitasertib 0.023 | [2] 0.021 | entospletinib 0.043

SRSF2 (UniProt Q01130)
inactive: [1] 0.023 | vorinostat 0.087 | silmitasertib -0.017 | [2] -0.043 | entospletinib -0.055

TAPT1 (UniProt Q6NXT6)
inactive: [1] 0.023 | vorinostat 0.09 | silmitasertib 0.007 | [2] 0.023 | entospletinib 0.001

SMG1 (UniProt Q96Q15)
active: vorinostat -0.348
inactive: [1] 0.005 | silmitasertib 0.011 | [2] -0.006 | entospletinib -0.007

SNRPD2 (UniProt K7EJB5)
active: vorinostat 0.493
inactive: [1] 0.119 | silmitasertib 0.056 | [2] -0.1 | entospletinib -0.004

SSNA1 (UniProt O43805)
Chain of UniProt O43805 (O43805 whole entry, looked up): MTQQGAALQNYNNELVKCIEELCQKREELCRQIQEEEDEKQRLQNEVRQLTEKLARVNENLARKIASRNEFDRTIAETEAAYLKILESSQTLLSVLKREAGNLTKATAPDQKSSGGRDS
inactive: [1] -0.036 | silmitasertib 0 | [2] -0.023 | entospletinib -0.065
active: vorinostat -0.34

SMC6 (UniProt Q96SB8)
Chain of UniProt Q96SB8 (Q96SB8 whole entry, looked up): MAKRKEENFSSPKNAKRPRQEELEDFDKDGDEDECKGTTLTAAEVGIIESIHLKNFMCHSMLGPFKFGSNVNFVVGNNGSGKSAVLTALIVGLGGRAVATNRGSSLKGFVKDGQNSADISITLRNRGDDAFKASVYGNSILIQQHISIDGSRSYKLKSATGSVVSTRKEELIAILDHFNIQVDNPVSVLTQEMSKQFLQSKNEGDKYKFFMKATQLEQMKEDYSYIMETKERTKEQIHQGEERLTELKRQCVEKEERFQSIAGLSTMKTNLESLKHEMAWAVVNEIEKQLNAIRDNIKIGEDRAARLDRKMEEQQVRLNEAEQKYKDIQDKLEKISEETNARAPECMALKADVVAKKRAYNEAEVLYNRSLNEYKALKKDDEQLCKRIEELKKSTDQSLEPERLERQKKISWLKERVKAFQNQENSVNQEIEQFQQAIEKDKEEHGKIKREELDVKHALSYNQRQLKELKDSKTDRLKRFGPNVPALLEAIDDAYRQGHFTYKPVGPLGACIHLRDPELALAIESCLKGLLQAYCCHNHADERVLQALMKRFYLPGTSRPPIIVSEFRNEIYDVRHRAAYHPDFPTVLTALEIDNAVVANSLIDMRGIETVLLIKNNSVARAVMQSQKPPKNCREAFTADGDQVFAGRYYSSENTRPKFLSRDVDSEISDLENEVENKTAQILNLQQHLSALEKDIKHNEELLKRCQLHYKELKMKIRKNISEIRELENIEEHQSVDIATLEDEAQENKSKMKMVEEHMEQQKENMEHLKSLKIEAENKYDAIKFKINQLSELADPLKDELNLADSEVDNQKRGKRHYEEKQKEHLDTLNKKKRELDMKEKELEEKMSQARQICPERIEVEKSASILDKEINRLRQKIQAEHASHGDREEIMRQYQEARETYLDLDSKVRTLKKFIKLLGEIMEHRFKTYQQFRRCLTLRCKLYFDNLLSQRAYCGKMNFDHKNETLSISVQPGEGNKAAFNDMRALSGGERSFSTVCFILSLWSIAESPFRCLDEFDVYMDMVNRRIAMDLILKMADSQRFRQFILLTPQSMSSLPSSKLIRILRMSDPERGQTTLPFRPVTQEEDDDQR
inactive: [1] -0.006 | silmitasertib -0.022 | [2] 0.019 | entospletinib -0.013
active: vorinostat -0.245

SNAP23 (UniProt O00161)
inactive: [1] -0.017 | vorinostat 0.052 | silmitasertib -0.067 | [2] -0.016 | entospletinib 0.004

SKP2 (UniProt Q13309)
inactive: [1] -0.07 | vorinostat -0.203 | silmitasertib 0.012 | [2] 0.009 | entospletinib -0.103

SMAP2 (UniProt Q8WU79)
inactive: [1] 0 | vorinostat -0.032 | silmitasertib 0.017 | [2] -0.04 | entospletinib -0.028

SLC38A1 (UniProt Q9H2H9)
inactive: [1] -0.015 | vorinostat 0.099 | silmitasertib 0 | [2] 0.008 | entospletinib -0.015

SPIRE1 (UniProt Q08AE8)
inactive: [1] 0.092 | vorinostat 0.15 | silmitasertib -0.02 | [2] -0.129 | entospletinib 0.076

SLC25A32 (UniProt Q9H2D1)
inactive: [1] 0.053 | vorinostat 0.23 | silmitasertib -0.008 | [2] 0.046 | entospletinib 0.033

SLU7 (UniProt O95391)
inactive: [1] 0.208 | vorinostat 0.012 | silmitasertib -0.037 | [2] 0.046 | entospletinib -0.024

SPNS1 (UniProt Q9H2V7)
inactive: [1] 0.086 | vorinostat -0.022 | silmitasertib 0.033 | [2] -0.025 | entospletinib -0.045

SHC1 isoform 6 (UniProt P29353)
inactive: [1] 0.029 | vorinostat 0.025 | silmitasertib -0.017 | [2] -0.055 | entospletinib -0.058
